Rows were chosen to be rich in hits. Some 4.5% of all compounds tested hit in one or more screens of this group.
aSyn UTR inh – 5' untranslated region of α-synuclein, MLPCN primary screen; 300,000 compounds, 0.82% hits; AID 1813; alpha-synuclein 5'UTR reporter, inhibitor activity; inhibition, % (tested at 7.5 µM); in the data active = inhibition above about 60%; inconclusive = no clear call, values can overlap the other calls;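 note: H4 neuroglioblastoma cells stably carrying SNCA 5'UTR luciferase fusion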
Mdm2 MdmX PPI – disrupts the human Mdm2-MdmX interaction. inhibition, % at 8 µM. O15151+Q00987. SaOS-2 split-luciferase Mdm2/MdmX complementation, luminescence. 330,000 compounds, 3% hits;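 active = inhibition of at least 50% at 8 µM in the primary screen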
Target sequence (O15151 whole entry, looked up): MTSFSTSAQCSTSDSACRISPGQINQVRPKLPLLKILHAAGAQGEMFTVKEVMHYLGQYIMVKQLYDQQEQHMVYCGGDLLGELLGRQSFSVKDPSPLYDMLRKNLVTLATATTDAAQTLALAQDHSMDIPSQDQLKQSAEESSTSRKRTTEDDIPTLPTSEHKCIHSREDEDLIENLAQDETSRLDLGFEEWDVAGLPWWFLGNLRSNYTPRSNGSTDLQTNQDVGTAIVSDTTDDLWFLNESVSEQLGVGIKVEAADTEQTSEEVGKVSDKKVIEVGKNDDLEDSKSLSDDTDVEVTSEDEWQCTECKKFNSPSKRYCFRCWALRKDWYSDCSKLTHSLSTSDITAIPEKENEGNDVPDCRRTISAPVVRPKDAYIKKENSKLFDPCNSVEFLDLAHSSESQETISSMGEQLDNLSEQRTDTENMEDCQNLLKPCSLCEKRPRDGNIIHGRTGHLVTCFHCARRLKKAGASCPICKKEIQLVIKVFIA
Target sequence (Q00987 whole entry, looked up): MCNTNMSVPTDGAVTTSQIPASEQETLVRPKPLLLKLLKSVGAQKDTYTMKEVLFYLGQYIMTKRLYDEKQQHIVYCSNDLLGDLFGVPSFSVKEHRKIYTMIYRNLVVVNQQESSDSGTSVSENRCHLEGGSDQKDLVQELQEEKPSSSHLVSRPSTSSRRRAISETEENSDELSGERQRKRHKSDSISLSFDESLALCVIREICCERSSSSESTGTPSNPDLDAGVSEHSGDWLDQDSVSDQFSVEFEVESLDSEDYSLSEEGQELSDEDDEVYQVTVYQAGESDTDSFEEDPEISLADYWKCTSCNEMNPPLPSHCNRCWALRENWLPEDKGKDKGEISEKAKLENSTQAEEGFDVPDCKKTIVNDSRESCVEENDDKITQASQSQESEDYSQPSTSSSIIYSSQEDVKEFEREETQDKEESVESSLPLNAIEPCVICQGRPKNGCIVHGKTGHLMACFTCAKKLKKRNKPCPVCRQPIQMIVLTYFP
Jurkat NFkB inh – inhibitors of the PMA/ionomycin-induced NF-kB reporter in Jurkat cells; AID 435003; PMA/ionomycin-induced NF-kB luciferase reporter, luminescence; inhibition, % at 4 µM; 330,000 compounds, 0.53% hits; in the data active = inhibition above about 50%
Gli-Sufu antag – antagonists of Gli-Sufu signaling. Sufu-KO-LIGHT fibroblasts, Gli luciferase reporter luminescence. inhibition, % at 5 µM. 340,000 compounds, 0.74% hits. AID 588413;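 active = inhibition above about 55%, limit read from the data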
CSC inhib – cancer stem cell inhibition; 300,000 compounds, 1.1% hits; cancer stem cell-like cells viability, luminescence; inhibition, % at 7.5 µM; in the data active = inhibition above about 75%; inconclusive = no clear call, values can overlap the other calls; tested in HMLE shEcad cells
697 NFkB inh – inhibitors of the PMA/ionomycin-induced NF-kB reporter in 697 B cells | 697 B-cell NF-kB luciferase reporter, 16 h | inhibition, % at 4 µM | 330,000 compounds, 0.33% hits; in the data active = inhibition above about 35%
Mdm2 MdmX conf – human Mdm2/MdmX binding inhibition, confirmed. 10,000 compounds, 55% hits. luminescent assay. inhibition, % at 8 µM. shares compounds with Mdm2 MdmX PPI; in the data active = inhibition above about 40%
FLuc counter – full-length luciferase inhibition in Mdm2/MdmX counter-screen; shares compounds with Mdm2 MdmX PPI; SaOS-2 full-length luciferase counterscreen, luminescence; inhibition, % at 8 µM; 6,200 compounds, 77% hits;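 active = mean inhibition at 8 µM reaching about 37%, which flags the compound as non-specific, limit read from the data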;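 note: p53-null SaOS-2 cells with luciferase driven by a doxycycline-inducible promoter; compound on cells about two nights before reading with doxycycline added after day one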
Large screens that a line does not name were inactive (follow-up assays come after a bar, where shown).

COc1ccc(NC(=O)Cc2ccc(-c3ccccc3)cc2)cn1	Mdm2 MdmX PPI 52 | Mdm2 MdmX conf 55 | FLuc counter 62
Oc1ccc(/C=N/Nc2ccc(C(F)(F)F)cn2)cc1	none
COC(=O)c1ccc(/C=C/c2c(-c3ccsc3)oc3ccc(N4CCOCC4)cc23)cc1	Mdm2 MdmX PPI 57, CSC inhib 109 | Mdm2 MdmX conf inactive
[O-][n+]1cccc2c(Br)cc(Br)c(O)c21	Mdm2 MdmX PPI 51 | Mdm2 MdmX conf inactive
Cc1onc(-c2ccccc2)c1C(=O)Nc1sc2c(c1C#N)CCC2	Mdm2 MdmX PPI 55 (no result: CSC inhib) | Mdm2 MdmX conf 60 | FLuc counter 49
Oc1ccc(N=Nc2ccc3c(c2)OCCO3)c2ncccc12	Mdm2 MdmX PPI 98, CSC inhib 98 | Mdm2 MdmX conf 87 | FLuc counter inactive
COc1cc(/C=C2/SC(=S)N(CC(=O)O)C2=O)ccc1OCC(=O)Nc1ccc(C)c(C)c1	none (no result: Gli-Sufu antag)
O=C(Cc1ccccc1)NCc1ccc2c(c1)OCO2	none
CC(C)CCN1C(=O)c2ccc(C(=O)Nc3c[nH]c(=O)[nH]c3=O)cc2C1=O	none
CCN(CC)c1ccc2c(C)cc(=O)oc2c1	none (no result: aSyn UTR inh)
N#CCC(=O)N/N=C/c1cn(Cc2cccc3ccccc23)c2ccccc12	Mdm2 MdmX PPI 66 | Mdm2 MdmX conf 64 | FLuc counter 55
COc1ccc2cc3c(N)nn(C(=O)Cc4ccccc4OC)c3nc2c1	Mdm2 MdmX PPI 72 | Mdm2 MdmX conf 67 | FLuc counter 62
Cc1cccc(C)c1NC(=O)Cn1nnc(-c2ccc(CN3CCC(C)CC3)cc2)n1	none
COc1ccc2nc(SCC(=O)N3CCN(c4ccc(F)cc4)CC3)c(C#N)cc2c1	none
Cc1cccc(N(CC(=O)NCc2ccc(F)cc2)C(=O)c2ccco2)c1	none (no result: CSC inhib)
O=C(CSc1nc2c(oc3ccccc32)c(=O)n1CC1CCCO1)NCc1ccccc1 (stereo not drawn)	Mdm2 MdmX PPI 66 | Mdm2 MdmX conf inactive
COC(=O)C1=C(C)N(Cc2ccccc2)C(=NCC2CC2)N[C@H]1c1ccccc1	none (no result: aSyn UTR inh)
COc1ccc(N(C(=O)Cc2cccs2)C(C(=O)NC2CCCC2)c2ccncc2)cc1OC (stereo not drawn)	none
Cc1ccc(-c2csc(NC(=O)C[n+]3cc(-c4ccccc4)n4c3CCC4)n2)cc1	none
COc1ccc(OCC(=O)N/N=C2/C=C(C)CC2)cc1	none
Cc1ccc2[nH]c(=O)c(CN(Cc3ccco3)S(=O)(=O)c3c(C)ccc4nsnc34)cc2c1	Mdm2 MdmX PPI 55.2 | Mdm2 MdmX conf inactive
COc1ccc(C(=O)C2CCCN(C(=O)c3ccc4cc[nH]c4c3)C2)c(C)c1 (stereo not drawn)	none
COc1cc(/C=C2\SC(=S)N(CCC(=O)N3CCCCC3)C2=O)cc(OC)c1OC	Mdm2 MdmX PPI 68.2 (no result: CSC inhib) | Mdm2 MdmX conf 43.0 | FLuc counter 62.9
COc1ccccc1C1C(C#N)=C(N)N(c2cccnc2)C2=C1C(=O)CC(C)(C)C2 (stereo not drawn)	none
CCN(CC)S(=O)(=O)c1cc(NC(=O)C2CCN(c3ncnc4sc(C)c(C)c34)CC2)ccc1Cl	Mdm2 MdmX PPI 90.0 | Mdm2 MdmX conf 60.4 | FLuc counter 48.9
CSCCC(=O)N(C)CC1CCCN(CCc2cccc(C(F)(F)F)c2)C1 (stereo not drawn)	none
CCc1ccc2[nH]c3nc(SCCN4CCOCC4)nnc3c2c1	none
Cc1ccccc1-c1nc(CN2CCC(C(=O)NCCCN3CCCC(C)C3)CC2)c(C)o1 (stereo not drawn)	Mdm2 MdmX PPI 96 | Mdm2 MdmX conf 70 | FLuc counter 43
COC(=O)c1ccccc1NC(=O)c1c(O)c2c([nH]c1=O)CCCC2	Mdm2 MdmX PPI 56 | Mdm2 MdmX conf inactive
COc1ccc(OCC(=O)Nc2ccc3oc(-c4ccncc4)nc3c2)cc1	none
CCc1nnc(NS(=O)(=O)c2ccc(NC(=O)c3ccccc3O)cc2)s1	none
CN(C(=O)c1ccc(S(=O)(=O)N2CCCC2)cc1)C1CCS(=O)(=O)C1 (stereo not drawn)	none
CCn1ncc(Cl)c1C(=O)Nc1cc([N+](=O)[O-])ccc1OC	none
COC(=O)c1cc(-c2ccc(Br)cc2)c2c(=O)[nH]c(=O)n(C)c2n1	none
CC1CCCN(c2ncnc3c2cnn3-c2ccccc2)C1 (stereo not drawn)	aSyn UTR inh inconclusive, Mdm2 MdmX PPI 52 | Mdm2 MdmX conf 52 | FLuc counter 192
N#Cc1cc(-c2ccccc2)oc1/N=C/c1ccccc1O	Mdm2 MdmX PPI 52.9 (no result: CSC inhib) | Mdm2 MdmX conf 57.2 | FLuc counter 105.4
O=C(Cc1ccc(-c2ccccc2)cc1)Nc1ccccn1	Mdm2 MdmX PPI 69 | Mdm2 MdmX conf 55 | FLuc counter 62
CCCNC(=O)c1ccc2c(=O)c(O)c(-c3cccc(Br)c3)[nH]c2c1	aSyn UTR inh 83.7, Mdm2 MdmX PPI 53.4, CSC inhib 125.0 | Mdm2 MdmX conf 70.1 | FLuc counter inactive
C[C@@H]1CN([C@@H](C)CO)C(=O)Cc2cc(NC(=O)Nc3ccc(F)cc3)ccc2O[C@@H]1CN(C)Cc1ccc(Cl)c(Cl)c1	Mdm2 MdmX PPI 100.5 (no result: aSyn UTR inh, CSC inhib) | Mdm2 MdmX conf 63.2 | FLuc counter 56.2
COc1cc(C(=O)NC(=S)N(CCc2ccccc2)CCc2ccccc2)cc(OC)c1OC	aSyn UTR inh 69, Mdm2 MdmX PPI 52 | Mdm2 MdmX conf 53 | FLuc counter 50
O=C(Nc1ccc(N2CCN(C(=O)c3ccco3)CC2)c(Cl)c1)c1cc2ccccc2o1	Mdm2 MdmX PPI 100 | Mdm2 MdmX conf 75 | FLuc counter 51
Cc1cccc(CSc2cccc3cccnc23)c1	Mdm2 MdmX PPI 51.1 | Mdm2 MdmX conf 66.8 | FLuc counter 37.3
O=C(Cc1ccc(Cl)cc1)Nc1ccc2oc(=O)ccc2c1	none
O=C1C2C(c3ccccc3)CC=CC2[C@H](c2ccc(C(F)(F)F)cc2)N1Cc1ccccc1 (stereo partly drawn)	Mdm2 MdmX PPI 79, CSC inhib inconclusive | Mdm2 MdmX conf 43 | FLuc counter 63
CCCN(CCC)S(=O)(=O)c1ccc(C(=O)Nc2nnc(-c3cc(OC)cc(OC)c3)o2)cc1	aSyn UTR inh 81.7, Mdm2 MdmX PPI 51.2 | Mdm2 MdmX conf inactive
COc1ccc2c(c1)-c1c(ssc1=S)C(C)(C)N2	Mdm2 MdmX PPI 92.0 | Mdm2 MdmX conf 87.2 | FLuc counter 55.0

Screens: PubChem BioAssay, several laboratories
